Screens from PubChem.
GBA enhancer: increases beta-glucosidase activity in Gaucher fibroblasts. P04062. L444P Gaucher fibroblasts, 4-MU-glucoside fluorescence, 3 days. activation, % at 10 µM. 30,000 tested, 0.44% active; in the data active means activation above about 65%;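 further: 0% = vehicle wells and 100% = positive control wells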
Target sequence (P04062 whole entry L483P): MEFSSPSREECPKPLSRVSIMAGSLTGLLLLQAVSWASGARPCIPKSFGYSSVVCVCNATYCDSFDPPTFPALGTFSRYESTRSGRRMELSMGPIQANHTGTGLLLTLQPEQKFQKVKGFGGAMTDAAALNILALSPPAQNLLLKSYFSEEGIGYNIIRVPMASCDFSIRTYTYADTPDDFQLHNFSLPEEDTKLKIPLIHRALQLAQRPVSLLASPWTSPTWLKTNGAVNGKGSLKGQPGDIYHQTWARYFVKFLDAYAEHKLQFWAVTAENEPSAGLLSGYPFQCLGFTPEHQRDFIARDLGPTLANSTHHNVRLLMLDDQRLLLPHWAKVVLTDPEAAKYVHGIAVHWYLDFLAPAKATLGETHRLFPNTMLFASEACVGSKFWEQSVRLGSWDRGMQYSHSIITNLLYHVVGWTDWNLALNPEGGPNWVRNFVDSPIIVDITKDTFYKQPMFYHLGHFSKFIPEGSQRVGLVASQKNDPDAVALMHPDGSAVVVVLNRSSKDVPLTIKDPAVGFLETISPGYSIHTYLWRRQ
* marks the source's active call; other numbers are inactive results. This excerpt belongs to a sample that is enriched for hits.

How did N=C1C(c2ccccc2)=C(O)CN1Cc1ccco1 do in these assays?
GBA enhancer: -15

How did Cc1cccc(CS(=O)(=O)Cc2ccc(C(=O)N3CCC4(CC3)OCCO4)o2)c1 do in these assays?
GBA enhancer: 23

How did CCOC(=O)c1ccc(N2C(=O)CC(N3CC=C(c4ccc(F)cc4)CC3)C2=O)cc1 (stereo not given) do in these assays?
GBA enhancer: -5

How did C(#CCN1CCOCC1)COC/C=C/c1ccccc1 do in these assays?
GBA enhancer: -2

How did CCOC(=O)N(C)c1ccc(C(O)(C(=O)OCC)C(F)(F)F)cc1 (stereo not given) do in these assays?
GBA enhancer: -15

How did O=c1cccc2n1CC1CC2CN(Cc2cccc(Cl)c2Cl)C1 (stereo not given) do in these assays?
GBA enhancer: 404*

Results for COC(=O)CC1=C(C(=O)OC)C2(C(=O)N(C)c3ccccc32)C(C#N)=C(N)O1 (stereo not given) ?
GBA enhancer: -5

What do the screens show for `COc1cc2nc(CN3CC=C(c4ccccc4)CC3)[nH]c(=O)c2cc1OC`?
GBA enhancer: -85

What do the screens show for `CCCCn1c(=O)c(C(=O)Nc2cnccn2)c(O)c2ccccc21`?
GBA enhancer: -29

How did O=C1CC(=O)N(c2ccc3c(c2)OCO3)C(=O)N1 do in these assays?
GBA enhancer: 81*
